# Screening data from PubChem BioAssay.
# Most compounds without a hit are left out; they make up all but 4.1% or so of the library.
# MBD2 inh: inhibitors of human MBD2 binding to methylated oligonucleotide. inhibition, % at 4.4 µM. actives 0.31% (n = 370,000). TR-FRET; in the data active means inhibition above about 13%
# Target sequence (Q9UBB5 whole entry, looked up): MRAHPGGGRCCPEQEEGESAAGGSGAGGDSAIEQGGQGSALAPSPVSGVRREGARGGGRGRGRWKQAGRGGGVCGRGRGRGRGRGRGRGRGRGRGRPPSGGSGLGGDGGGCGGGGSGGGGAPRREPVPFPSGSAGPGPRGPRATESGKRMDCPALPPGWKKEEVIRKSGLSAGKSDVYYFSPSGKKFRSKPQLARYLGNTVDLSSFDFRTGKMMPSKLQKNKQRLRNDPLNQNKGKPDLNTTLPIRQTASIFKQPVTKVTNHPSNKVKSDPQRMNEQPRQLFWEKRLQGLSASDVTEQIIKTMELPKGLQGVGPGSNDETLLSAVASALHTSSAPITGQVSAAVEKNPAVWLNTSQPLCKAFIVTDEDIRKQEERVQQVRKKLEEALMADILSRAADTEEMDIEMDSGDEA
# rCAG RNA binder: r(CAG) repeat RNA binding; TO-PRO-1 dye displacement fluorescence; actives 1.3% (n = 370,000); AID 651821; inhibition, % at 3 µM;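 active means inhibition above the plate cutoff, the mean of all test compounds on that plate plus 3 SD, cut at about 35% in these data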;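 further: 0% = DMSO alone and 100% = 100 µM mitoxantrone as full dye displacement; higher means more dye released from RNA so lower well fluorescence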
# LEDGF integ inh: blocks HIV-1 LEDGF/p75-dependent DNA integration; TR-FRET IN-LEDGF/p75 DNA integration, Eu/Cy5; inhibition, % at 3.7 µM; actives 0.64% (n = 370,000);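 active means inhibition above the screen-wide mean plus 3 SD, cut at about 13% in these data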;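 further: signal is the Cy5 over europium emission ratio at 671 and 618 nm; 0% = plate median of compound wells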
# UHRF1 MBD2 ctr: blocks human UHRF1 binding to methylated DNA; Q96T88; inhibition, % at 4.4 µM; actives 0.75% (n = 370,000); AID 687016; UHRF1 binding to methylated oligo, TR-FRET; in the data active means inhibition above about 21%;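 further: UHRF1 SRA domain binding a hemimethylated CpG hairpin DNA probe; 0% = median of test compound wells and 100% = reference inhibitor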
# ABHD5-PLIN5 inh: inhibitors of human ABHD5-perilipin-5 interaction; inhibition, % at 4 µM; Split G. princeps luciferase complementation, luminescence, 4 h; Q00G26+Q8WTS1; actives 0.78% (n = 360,000); AID 602281;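 active means inhibition above the mean inhibition across every tested compound plus 3 SD, cut at about 22% in these data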;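 further: 0% = DMSO only wells and the 100% control is not disclosed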
# PRMT1 FP inh: blocks human protein arginine methyltransferase 1; recombinant PRMT1, activity-based probe fluorescence polarization; AID 652257; actives 1.3% (n = 370,000); inhibition, % at 2.79 µM; Q99873;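 active means inhibition above about 21% made by adding two undisclosed values, limit read from the data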
# rCAG bind conf: r(CAG) RNA repeat binding, confirmation; inhibition, % at 3 µM; TO-PRO-1 dye displacement fluorescence; shares compounds with rCAG RNA binder; actives 70% (n = 4,300);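 active means inhibition above a per-plate cutoff, the mean inhibition of sample wells plus 3 SD, cut at about 35% in these data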;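 further: loss of TO-PRO-1 fluorescence as compound displaces dye from 1x1 AA loop RNA; 0% = DMSO only wells and 100% = 100 µM mitoxantrone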
# dCAG dye counter: counter-screen for rCAG RNA binders: DNA CAG dye complex inhibitors | d(CAG) DNA oligo TO-PRO-1 dye displacement, fluorescence | shares compounds with rCAG RNA binder | inhibition, % at 3 µM | AID 652068 | actives 94% (n = 4,300);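 active means inhibition above its plate's cutoff, the mean test-well inhibition plus 3 SD, cut at about 4.8% in these data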;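 further: 0% = DNA dye mix with DMSO and 100% = 100 µM mitoxantrone; hits displace the dye from DNA and so lower well fluorescence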
# dCAG dye DR: counter-screen for rCAG binders: inhibitors of DNA CAG TO-PRO-1 complex | DNA CAG/GTC duplex TO-PRO-1 dye displacement fluorescence | shares compounds with rCAG RNA binder | actives 20% (n = 250) | IC50, µM; in the data active means IC50 below about 10 µM
# The depositor's hits bear a star; i = inactive; / = not tested or not shown.
SMILES,MBD2 inh,rCAG RNA binder,LEDGF integ inh,UHRF1 MBD2 ctr,ABHD5-PLIN5 inh,PRMT1 FP inh,rCAG bind conf,dCAG dye counter,others
COCCNC(=O)/C(C#N)=C/c1ccc(OCc2ccccc2)cc1,-1,-2,3,0,10,-1,/,/,
Cc1nc(SCC#N)c2c3c(sc2n1)CCC3,-2,-1,-1,0,2,1,/,/,
NC(=O)NN=C1CCC(O)CC1CC(=O)O (configuration not stated),-5,3,1,-3,/,4,/,/,
COc1ccc(Sc2cccc3c2S(=O)(=O)N(C2CC2)C[C@@H](COCc2ccccc2)O3)cc1OC,4,9,2,-1,/,-1,/,/,
C/C=C/Cn1c(SCc2ccc(C)cc2)nc2c1c(=O)[nH]c(=O)n2C,3,-3,3,1,12,11,/,/,
O=C(/C=C/c1ccccc1)Nc1cc(NC(=O)/C=C/c2ccccc2)cc(C(=O)O)c1,-4,75*,6,4,-9,0,81*,52*,
O=C1N/C(=N/S(=O)(=O)Cc2ccccc2)S/C1=C/c1ccc2c(c1)OCO2,-5,66*,1,-2,17,-1,56*,19*,
O=C1c2ccccc2C(=O)N1N(c1ccccc1)c1ccccc1,4,0,-1,1,9,2,/,/,
Cc1ccc([C@H]2C(C(=O)O)=CC[C@@H](c3ccc(C)cc3)N2S(=O)(=O)c2ccccc2C)cc1,4,75*,2,1,-9,2,62*,27*,
O=C(O)c1cccc(N2C(=O)c3ccc(Oc4ccc(Cl)cc4)cc3C2=O)c1,2,44*,0,1,0,-2,42*,9.9*,
CCN=c1scc(-c2ccco2)n1/N=C/c1ccc(O)cc1,3,18,3,0,-7,7,/,/,
Oc1c(N=Nc2ccc(F)cc2)ccc2ccccc12,0,4,-6,1,-7,1,/,/,
CCn1nc(NS(=O)(=O)c2ccccc2)c2cc3cccc(C)c3nc21,-2,41*,0,3,-5,-4,33,11*,
Cc1csc(NC(=O)c2ccc(COc3ccccc3F)o2)n1,9,6,2,-2,/,4,/,/,
COc1ccc(CN2CN3CCc4ccccc4C3CS2(=O)=O)cc1 (configuration not stated),1,9,-2,0,/,1,/,/,
Cc1ccc(NC(=O)CN2C(=O)S/C(=C\c3cc(C)n(-c4cccc(C(=O)O)c4)c3C)C2=O)cc1,0,72*,0,-3,2,2,71*,32*,dCAG dye DR=i
O=C(O)c1ccn2c(C(=O)c3ccc(Cl)cc3)c(-c3ccccc3)cc2c1,3,68*,-2,-1,-5,0,64*,23*,dCAG dye DR=i
COc1cc(/C=N/N=C2/NC(=O)C(CC(=O)O)S2)ccc1OCc1cccc(Cl)c1 (configuration not stated),-3,43*,3,4,-1,1,26,5.5*,
NC(=O)c1ncn([C@@H]2O[C@H](C(=O)N[C@H](Cc3ccccc3)C(=O)O)[C@@H](O)[C@H]2O)n1,-5,0,3,0,/,0,/,/,
CC(C)c1ccc(NC(=O)CSc2nc3ccsc3c(=O)n2CCC(=O)O)cc1,4,36*,2,1,14,3,32,7.8*,
O=C(CN1CCc2onc(-c3ccc(-n4cc(COc5ccc([N+](=O)[O-])cc5)nn4)cc3)c2C1=O)N1CCOCC1,0,13,-1,-4,/,0,/,/,
CC(=O)Oc1ccccc1N(C(C)=O)S(=O)(=O)c1ccc2ccccc2c1,0,-3,-3,4,-6,1,/,/,
CC1(C(=O)NS(=O)(=O)c2cccc(Cl)c2)CCN1C(=O)c1ccccc1CCc1ccccc1 (configuration not stated),1,61*,-4,1,-3,6,60*,22*,
CC1(OC(=O)c2cccs2)C(=O)C=C2C=C3CCCN3C=C2C1=O (configuration not stated),/,/,/,/,-13,/,/,/,
Cc1sc2c(c1C)C(O)=C(C(=O)Nc1ccccc1)S(=O)(=O)N2C,2,43*,-2,-1,-2,3,27,6.9*,
SMILES,MBD2 inh,rCAG RNA binder,LEDGF integ inh,UHRF1 MBD2 ctr,ABHD5-PLIN5 inh,PRMT1 FP inh,rCAG bind conf,dCAG dye counter,others
Cc1ccnc(NS(=O)(=O)c2ccc(NC(=O)c3cc(-c4ccccc4)nc4ccccc34)cc2)n1,5,45*,3,2,-4,1,56*,16*,
COC(=O)C(C)N(C(=O)c1cccc(Cl)c1)c1c(C)cccc1C (configuration not stated),0,-6,0,0,-5,-2,/,/,
O=C(Nc1cccc(Br)c1)c1ccc2nc(N3C(=O)CCC3=O)sc2c1,1,44*,1,2,4,-1,27,9.7*,
C[C@H]1[C@H](N(C)C)CC[C@@]23CCCN2C(=O)CCC[C@@H]13,-2,/,1,0,/,1,/,/,
Cc1cc2c(c(=O)o1)[C@@]1(C(=O)N(C)c3ccccc31)C1=C(CCC1=O)O2,-5,-1,-2,-1,/,4,/,/,
COC(=O)C1=C(C)N(C)C(=NCc2cc(OC)c(OC)c(OC)c2)NC1c1cccc(C(F)(F)F)c1 (configuration not stated),6,4,2,-2,/,-8,/,/,
O=C(O)CN1C(=O)/C(=C2\SC(=S)N(C(Cc3ccccc3)C(=O)O)C2=O)c2ccccc21 (configuration not stated),-18,69*,5,3,-11,15,47*,12*,
O=C(O)Cc1sc(Nc2ccc(Cl)cc2)nc1-c1cccs1,-2,58*,3,-4,/,15,54*,29*,dCAG dye DR=6*
Cc1ccc(NC(=S)NNc2ccc(C(=O)O)cc2[N+](=O)[O-])cc1C,3,35*,0,-1,-7,2,23,10*,
COc1cccc(NC(=O)Nc2nc(SC)ns2)c1,-1,44*,1,0,1,1,9,9.4*,
COc1ccc(OCC(=O)Nc2ccc(C(=O)Nc3ccccc3C(=O)O)cc2)cc1,2,73*,1,0,0,15,75*,30*,dCAG dye DR=i
CC(C)(C)c1ccc(-c2cn(C[C@H](Cc3ccccc3)n3c(=O)c4ccccc4n3Cc3ccno3)nn2)cc1,9,11,-1,1,/,5,/,/,
O=C(Nc1cccc(Oc2ccc(C(=O)O)c(C(=O)O)c2)c1)c1ccc(-c2ccccc2)cc1,2,58*,9,-4,13,0,53*,19*,
COc1ccc(NC(=O)c2cc3ccccc3cc2OC)cc1,0,8,0,2,-6,0,/,/,
